Consider nine molecules from PubChem BioAssay (Tox21).

A number with no mark means an inactive call. Records with an inconclusive call do not appear. The source made the active and inactive calls. Unless noted, the call rests on the fitted dose curve; in most records, active means well fitted curve in the direction sought with a large enough effect in the repeat runs; inconclusive means weak or mixed curves; inactive means no such curve, though single readings can be large; an effect the other way counts as inactive or inconclusive.

The target in assay [1] is Nuclear receptor subfamily 1 group I member 3 (Homo sapiens) (UniProt Q14994). Briefly: qHTS assay to identify small molecule agonists of the constitutive androstane receptor (CAR) signaling pathway (AID 1224839).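 Further: HepG2 cells stably carrying human CAR and a CYP2B6 luciferase reporter; series mostly up to about 92 µM; nearly all actives have a fitted effect of over 15% in size.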 The procedure, abridged:
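Readout: firefly luciferase luminescence via ONE-Glo. System: HepG2 double-stable for hCAR and CYP2B6-2.2kb. Conditions: 15-point compound titration, PK11195 at 0.75 uM final, 24 h incubation.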

Assay [2] is described as follows: qHTS assay to identify small molecule antagonists of the estrogen related receptor signaling pathway with the pleiotropic PPARgamma coactivator (PGC) from Tox21 10K library - cell viability counter screen (AID 1224840; active means well fitted cell-killing curve with a large enough effect in the repeat runs, not every such curve was filed as active; further: nearly all actives have a fitted effect of over 40% in size). The procedure, abridged: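 Seeded PGC/ERR cells (2,000/well, 6 h, 37 C/5% CO2) get compound by pin tool; 17.5 h incubation at 37 C; CellTiter-Fluor added, 30 min, fluorescence measured.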
A general note: Quantitative high-throughput screening tests each substance at several concentrations.

The nature of assay [3]: qHTS assay to identify small molecule agonists of the hypoxia (HIF-1) signaling pathway - cell viability counter screen (AID 1224844; calls by dose curve; further: nearly all actives have a fitted effect of over 50% in size). The procedure, abridged:
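HRE-bla ME-180; 0.5% dFBS; cpd 17 h, 37C, 5% CO2; CellTiter-Glo lum., 30 min RT, post-FRET read, same wells.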

A short description of assay [4]: qHTS assay to identify small molecule agonists of H2AX (AID 1224845; active means well fitted activation curve with a large enough effect in the signal ratio in the repeat runs, not every such curve was filed as active; the % refers to the signal ratio). In a few lines:
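Wild-type CHO-K1 cells plated overnight, then exposed 3 hr at 37C to compounds at 15 concentrations (0.76% DMSO). Lysed, then HTRF anti-pH2AX(S139)-cryptate/anti-H2AX-d2 detection after 24 hr at room temperature; emissions 665 and 620 nm.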

A short description of assay [5]: qHTS assay to identify small molecule agonists of H2AX - cell viability counter screen (AID 1224847; calls by dose curve; further: top concentration of the series differs between compounds; nearly all actives have a fitted effect of over 30% in size). The procedure, abridged:
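For this counter screen, overnight-attached CHO-K1 cells received test compounds (15 concentrations, 0.76% DMSO final); 3 hr later at 37C, CellTiter-Glo reagent was added and luminescence recorded after 30 min at room temperature.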

Assay [6] can be described thus: qHTS RealTime-Glo MT Cell Viability Assay in HepG2 cells - 24 hour (AID 1224867). Further: nearly all actives have a fitted effect of over 50% in size. The procedure, abridged: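 HepG2 suspension premixed with RealTime-Glo reagents is plated at 600 cells per well and left 5 h at 37 C/5% CO2. Compounds in DMSO then go in, and bioluminescence reflecting viable cell number is recorded over 40 h.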
Assay [7] is described as follows: qHTS RealTime-Glo MT Cell Viability Assay in HEK293 cells - 32 hour (AID 1224868). Further: nearly all actives have a fitted effect of over 50% in size. Further: potency means the concentration at half of the fitted maximal effect. In a few lines:
(§1)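 Reads taken at 0, 8, 16, 24, 32 and 40 h from the same wells. HEK293 cells (600/well) carried RealTime-Glo reagents from seeding, with compound added after a 5 h settle at 37 C.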

Assay [8] in a line: A CellTox Green Cytotoxicity Assay to monitor cytotoxicity in HEK293 cells - 0 hour (AID 1224869). Further: nearly all actives have a fitted effect of over 50% in size. In a few lines:
(§2)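 Tox21 screen in HEK293: membrane-impermeant cyanine dye fluoresces on binding dead-cell DNA; compound pinned 5 h post-seeding, plates held at 37 C, signal read repeatedly through 40 h.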

Assay [9] in a line: qHTS RealTime-Glo MT Cell Viability Assay in HepG2 cells - 40 hour (AID 1224870). Further: nearly all actives have a fitted effect of over 50% in size. The procedure, abridged:
(§3)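 HepG2 cells mixed with RealTime-Glo MT reagents (NanoLuc plus cell-permeant prosubstrate) were seeded at 600 cells/well, incubated 5 h at 37 C/5% CO2, then pinned with compounds in DMSO; nonlytic luminescence tracked viability during 40 h treatment.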

The nature of assay [10]: A CellTox Green Cytotoxicity Assay to monitor cytotoxicity in HEK293 cells - 40 hour (AID 1224871). Further: nearly all actives have a fitted effect of over 45% in size. The procedure, abridged: as §2
Assay [11] can be described thus: qHTS RealTime-Glo MT Cell Viability Assay in HEK293 cells - 16 hour (AID 1224872). Further: nearly all actives have a fitted effect of over 50% in size. Further: potency means the concentration at half of the fitted maximal effect. In a few lines:
as §1

Assay [12] is described as follows: qHTS RealTime-Glo MT Cell Viability Assay in HepG2 cells - 8 hour (AID 1224873). Further: nearly all actives have a fitted effect of over 55% in size. In a few lines: as §3
Assay [13] in a line: qHTS RealTime-Glo MT Cell Viability Assay in HEK293 cells - 40 hour (AID 1224874). Further: nearly all actives have a fitted effect of over 50% in size. Further: potency means the concentration at half of the fitted maximal effect. Conditions: RealTime-Glo luminescence; max response: stronger effect = lower value. The procedure, abridged:
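HEK293 + NanoLuc + prosubstrate, 600 cells/well; 5 h, 37 C/5% CO2; compound 23 nL in DMSO by pintool; 37 C; luminescence read at 0, 8, 16, 24, 32 and 40 h time points.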

Assay [14] is described as follows: A CellTox Green Cytotoxicity Assay to monitor cytotoxicity in HEK293 cells - 24 hour (AID 1224875). Further: series mostly up to about 77 µM; nearly all actives have a fitted effect of over 45% in size. The procedure, abridged:
as §2

Assay [15] is described as follows: qHTS assay to identify small molecule agonists of the hypoxia (HIF-1) signaling pathway (AID 1224846; active means well fitted activation curve with a large enough effect in the signal ratio in the repeat runs, not every such curve was filed as active; the % refers to the signal ratio). In a few lines:
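Reporter induction in HRE-bla ME-180 cells is taken as agonism: cells sit 5 hrs after plating, receive compounds or DMSO only, incubate 17 hrs at 37C under 5% CO2, and are loaded with CCF4-AM for beta-lactamase FRET measurement.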

The nature of assay [16]: qHTS assay to identify small molecule antagonists of the estrogen related receptor signaling pathway with the pleiotropic PPARgamma coactivator (PGC) from Tox21 10K library (AID 1224841; call rule not given here). In a few lines:
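Test chemicals dissolved in DMSO were applied to pre-incubated (6 h) PGC/ERR cells at 2,000 cells/well for an 18 h, 37 C treatment; reporter luminescence was then read using One-Glo.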

Assay [17] in a line: qHTS assay to identify small molecule agonists of the estrogen related receptor signaling pathway with the pleiotropic PPARgamma coactivator (PGC) from Tox21 10K library (AID 1224842). Further: nearly all actives have a fitted effect of over 15% in size. The procedure, abridged:
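PGC/ERR reporter cells (NTP line) were seeded 2,000 per well, rested 6 h at 37 C/5% CO2, then pin-dosed with compounds in DMSO for 18 h at 37 C; luciferase read by One-Glo luminescence after 30 min at room temperature.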

Assay [18] concerns the target Thyrotropin receptor (Homo sapiens) (UniProt P16473). The assay is described as follows: qHTS assay to identify small molecule agonists of the thyroid stimulating hormone receptor (TSHR) signaling pathway (AID 1224843; calls by dose curve; further: nearly all actives have a fitted effect of over 45% in size). The procedure, abridged:
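Using 15 concentrations per compound in triplicate, cAMP production was monitored in TSHR-HEK293 cells after 30 min compound incubation at RT; HTRF reagents followed, with fluorescence intensity recorded after 1 h.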

Assay [19] in a line: qHTS assay to identify small molecule antagonists of the estrogen related receptor (ERR) signaling pathway from Tox21 library (AID 1224848). Further: nearly all actives have a fitted effect of over 50% in size. In a few lines:
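Tox21 10K compounds in DMSO tested for ERR pathway antagonism in NTP's ERR cell line; 18 h, 37 C exposure; ONE-Glo luminescence.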

Assay [20] is described as follows: qHTS assay to identify small molecule agonists of the estrogen related receptor (ERR) signaling pathway from Tox21 library (AID 1224849; calls by dose curve; further: nearly all actives have a fitted effect of over 15% in size). In a few lines:
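Tox21 compounds tested for ERR agonism in an NTP reporter cell line: 18 h treatment at 37 C, then ONE-Glo luminescence.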
On the % scale 0 is the no-effect control and ±100 the full control effect.

Sequence of Nuclear receptor subfamily 1 group I member 3 (Homo sapiens) (Q14994 whole entry, looked up): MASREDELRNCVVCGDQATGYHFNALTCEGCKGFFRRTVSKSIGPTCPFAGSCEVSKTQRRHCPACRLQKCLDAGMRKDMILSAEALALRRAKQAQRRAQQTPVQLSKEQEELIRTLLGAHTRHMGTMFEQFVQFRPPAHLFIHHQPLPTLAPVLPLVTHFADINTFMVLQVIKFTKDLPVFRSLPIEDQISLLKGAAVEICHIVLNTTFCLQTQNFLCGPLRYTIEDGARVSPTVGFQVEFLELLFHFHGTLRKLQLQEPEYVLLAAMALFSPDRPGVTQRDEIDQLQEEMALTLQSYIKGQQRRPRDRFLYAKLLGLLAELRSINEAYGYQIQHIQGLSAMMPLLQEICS
Sequence of Thyrotropin receptor (Homo sapiens) (P16473 whole entry, looked up): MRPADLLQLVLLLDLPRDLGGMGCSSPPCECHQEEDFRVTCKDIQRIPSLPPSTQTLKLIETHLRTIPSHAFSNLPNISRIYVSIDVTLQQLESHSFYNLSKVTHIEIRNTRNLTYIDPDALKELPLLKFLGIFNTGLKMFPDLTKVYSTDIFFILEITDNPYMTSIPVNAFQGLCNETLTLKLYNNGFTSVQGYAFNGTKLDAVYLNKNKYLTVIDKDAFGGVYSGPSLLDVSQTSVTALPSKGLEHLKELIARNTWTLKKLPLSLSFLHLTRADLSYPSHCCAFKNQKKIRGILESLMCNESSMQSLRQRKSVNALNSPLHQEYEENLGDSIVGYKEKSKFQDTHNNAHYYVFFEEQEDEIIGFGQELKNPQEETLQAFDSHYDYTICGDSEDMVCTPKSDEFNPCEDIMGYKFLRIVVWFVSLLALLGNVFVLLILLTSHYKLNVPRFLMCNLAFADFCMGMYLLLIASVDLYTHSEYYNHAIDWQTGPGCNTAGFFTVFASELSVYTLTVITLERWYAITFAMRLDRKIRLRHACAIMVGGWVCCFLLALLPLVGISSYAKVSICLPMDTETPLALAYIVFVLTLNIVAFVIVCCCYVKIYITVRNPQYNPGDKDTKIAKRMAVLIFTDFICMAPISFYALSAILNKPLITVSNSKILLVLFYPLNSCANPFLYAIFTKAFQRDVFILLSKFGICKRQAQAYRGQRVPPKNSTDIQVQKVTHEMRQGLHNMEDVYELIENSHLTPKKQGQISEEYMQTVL

For `O=C(O)c1ccccc1C(=O)Nc1ccc(S(=O)(=O)Nc2nccs2)cc1`, the Potency result in assay [1], in assay [5], in assay [7], in [8], in assay [10] and in [11] was “inactive” in each case. The Potency entry in assay [14] was “inactive”. In addition, the outcome in assay [2], in assay [3], in assay [4], in assay [6], in assay [9] and in assay [12] was inactive. Besides, in assay [13], the max response was -1.33%.

On to `Nc1cc(Cl)cc(S(=O)(=O)O)c1O`, for which the Potency entry in assay [1], in assay [5], in assay [7], in [8], in assay [10] and in [11] was “inactive” in each case. Further, the result in assay [2], in assay [3], in [15], in assay [6] and in [9] was inactive. Further, the max response in assay [13] was -4.63%.

For `CC1=NN(c2ccc(S(=O)(=O)O)cc2)C(=O)C1N=Nc1ccccc1` (stereo unspecified), the Potency entry in assay [1], in assay [5], in [8] and in assay [10] was “inactive” in each case. The molecule was called inactive in assay [3], in assay [15], in [6], in assay [9] and in assay [12].

With `CC(CC(=O)O)CC(C)(C)C` (stereo unspecified), the Potency entry in assay [1], in assay [5], in assay [7], in [10], in [11] and in assay [14] was “inactive” in each case. For the same molecule, the outcome in assay [2], in assay [3], in assay [4], in [15], in assay [6] and in assay [9] was inactive. For the same molecule, the max response in [13] was -0.126%.

Regarding `CCOC(=O)CCCCCCCCC(=O)OCC`, the Potency entry in [1], in assay [5], in assay [7], in [8], in assay [10] and in assay [11] was “inactive” throughout. For the same molecule, the Potency entry in assay [14] was “inactive”. Besides, the result in [2], in assay [4], in [15], in assay [6], in assay [9] and in assay [12] was inactive. Besides, the max response in [13] was 5.25%.

In the case of `OC[C@@H](O)[C@H](O)[C@@H](O)[C@@H](O)CO`, the outcome in assay [2], in [17], in assay [18], in assay [3], in [4] and in [15] was inactive. The result in assay [20], in assay [6], in [9] and in assay [12] was inactive. The Potency result in assay [16], in [5], in [19], in assay [7], in assay [8] and in assay [10] was “inactive” throughout. In addition, the Potency result in assay [11] and in [14] was “inactive” each time. Also, the max response in assay [13] was 0.901%.

For `CN=C(NC#N)NCCSCc1csc(N=C(N)N)n1`, the molecule was classed as inactive in assay [2], in assay [17], in [18], in assay [3], in assay [4] and in [15]. The molecule was called inactive in [20], in [6], in [9] and in assay [12]. The Potency entry in assay [16], in assay [5], in [19], in assay [7], in assay [8] and in [10] was “inactive” throughout. Also, the Potency result in [11] is “inactive”. For the same molecule, the max response in [13] was 1.73%.

With `CC1CCC(C(C)(C)S)C(=O)C1` (stereo unspecified), the call in assay [2], in assay [17], in assay [18], in [3], in assay [4] and in assay [15] was inactive. The call in [20], in assay [6], in assay [9] and in [12] was inactive. Further, the Potency entry in [16], in assay [5], in assay [19], in assay [8] and in assay [10] was “inactive” in each case. Also, the figures for the Potency in [7], in assay [11] and in assay [13] were 3.09 µM (active), 6.92 µM (active) and 3.09 µM (active), respectively.

Turning to `CCCCC(CC)COC(=O)c1ccccc1` (stereo unspecified), the Potency result in assay [1], in [5], in [7], in [8], in [10] and in assay [11] was “inactive” throughout. The Potency entry in assay [14] was “inactive”. For the same molecule, the call in [2], in assay [4], in [15], in assay [6], in assay [9] and in assay [12] was inactive. Further, the max response in assay [13] was 3.3%.
